# Screening data deposited in PubChem by National Center for Advancing Translational Sciences (NCATS).
# TexasRed fluor – counter-screen for TRb-SRC2 inhibitors: fluorescence interference; TRb/SRC2 Texas Red total fluorescence interference; Potency, µM (highest dose often 106 µM); 0.29% of 280,000 active; active = well fitted curve in either direction with a large enough effect; inconclusive = small, poorly fitted or top-dose-only effect
#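 Human TRβ ligand-binding domain (0.6 uM) and Texas Red SRC2 peptide (20 nM) in Tris buffer with 1 uM T3 and 5% DMSO were incubated with pinned compound for 5 hr at ambient temperature. Total fluorescence was computed as S + 2P (555/632 nm).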
# Tau FP inhib – blocks human tau fibril formation measured by polarization; Potency, µM (highest dose often 57.7 µM), actives largely listed as inhibitors; AID 1468; 0.39% of 280,000 active; K18 P301L tau heparin fibrillization, Alexa594 FP, 6 h; P10636; also: nearly all actives have a fitted effect of over 55% in size
# Target sequence (P10636 561-689 P618L limits assumed): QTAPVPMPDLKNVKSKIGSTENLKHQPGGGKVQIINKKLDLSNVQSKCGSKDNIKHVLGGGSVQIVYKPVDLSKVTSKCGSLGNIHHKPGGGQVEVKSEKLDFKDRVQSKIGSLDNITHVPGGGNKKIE
#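 Human tau K18 […] P301L fragment, 15 uM unlabeled plus 0.24 uM Alexa 594-labeled tau (final), with compound and 20 uM heparin in 100 mM sodium acetate pH 7; 6 hr at 37 C, then Alexa 594 FP read.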
# Tau fluor cs – counter-screen for tau fibril formation inhibitors | AID 1463 | 0.93% of 280,000 active | Potency, µM (highest dose often 57.7 µM) | tau K18 P301L Alexa594 fluorescence, heparin fibrillization; also: nearly all actives have a fitted effect of over 55% in size
#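 Human tau K18 P301L (15 uM unlabeled, 0.24 uM Alexa 594-labeled) in 100 mM sodium acetate pH 7 with 20 uM heparin, 6 hr at 37 C. ThT 30 uM added, 1 hr ambient; Alexa 594 FP and total fluorescence read at 555/632 nm.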
# Tau fibril ThT – inhibitors of human tau fibril formation, thioflavin T binding; P10636; recombinant tau K18 P301L (four-repeat tau fragment), heparin-induced fibrillization, ThT fluorescence; Potency, µM (highest dose often 57.4 µM), hits mostly inhibitors; 2.1% of 270,000 active; also: nearly all actives have a fitted effect of over 55% in size
#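 Aggregation was driven by heparin (20 uM final) acting on recombinant tau […] bearing P301L in 100 mM sodium acetate pH 7; fibrils were detected with Thioflavin T.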
# TRb-SRC2 inh – disrupts binding of human TR beta to SRC2; 0.065% of 280,000 active; Potency, µM (doses to about 106 µM), actives largely listed as inhibitors; P10828; AID 1469; TRbeta-SRC2 peptide binding, fluorescence polarization; receptor liganded with 1 µM T3; also: nearly all actives have a fitted effect of over 50% in size
# Target sequence (P10828 whole entry, looked up): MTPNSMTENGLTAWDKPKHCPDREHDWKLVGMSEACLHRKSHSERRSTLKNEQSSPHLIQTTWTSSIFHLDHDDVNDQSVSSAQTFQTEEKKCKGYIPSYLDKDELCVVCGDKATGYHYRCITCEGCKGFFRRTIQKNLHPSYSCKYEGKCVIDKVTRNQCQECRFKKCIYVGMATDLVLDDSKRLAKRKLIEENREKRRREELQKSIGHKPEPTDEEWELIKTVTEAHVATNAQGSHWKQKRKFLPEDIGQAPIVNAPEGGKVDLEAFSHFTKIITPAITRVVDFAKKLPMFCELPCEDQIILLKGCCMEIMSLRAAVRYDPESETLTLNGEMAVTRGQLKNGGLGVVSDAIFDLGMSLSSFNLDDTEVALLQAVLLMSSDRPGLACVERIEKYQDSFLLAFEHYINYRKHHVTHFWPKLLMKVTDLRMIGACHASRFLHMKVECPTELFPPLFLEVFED
#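 Polarization signal, normalized between peptide-alone and full complex controls, measured compound effects on T3-liganded human TRb LBD (0.6 uM) binding 20 nM Texas Red SRC2 peptide after 5 hr.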
# Numbers stand for hits; n = inactive; u = inconclusive; x = no result shown; [ ] = remark or other dose. Shown are actives, neighbours in structure and some others; about 3% of the full set was active somewhere. Unless noted, calls follow the shape of the dose curve; as a rule, active = well fitted curve in the direction sought with a large enough effect; inconclusive = small, poorly fitted or top-dose-only effect, or another doubt; inactive = no such curve, though single readings can be large; an effect the other way counts as inactive or inconclusive.
SMILES,TexasRed fluor,Tau FP inhib,Tau fluor cs,Tau fibril ThT,TRb-SRC2 inh
CCOc1ccc(NC(=O)Nc2cc(OCC(F)(F)F)cc(OCC(F)(F)F)c2)cc1,n,n,n,n,n
COc1ccc(-c2nn(-c3cccc([N+](=O)[O-])c3)c3c2cnc2cc4c(cc23)OCO4)cc1,n,n,n,n,n
COc1ccc(Nc2nc3ccccc3c(=O)s2)c(OC)c1,n,n,n,n,n
CC1(C)CC(=O)C2=C(C1)N(c1cccnc1)C(N)=C(C#N)C2c1cccs1 (stereo unspecified),n,u,n,20µM,n
Cc1ccc(S(=O)(=O)NN2C(=O)/C(=C/c3cccn3C)SC2=S)cc1,n,n,n,10µM,n
C/C(N)=C(/C#N)C(=O)COC(=O)c1cc(-c2cccc3ccccc23)nc2ccccc12,n,11µM,u,n,n
CCOC(=O)C1=C(C)NC(C)=C(C(=O)OC)C1c1cccc(Cl)c1Cl (stereo unspecified),n,n,14µM[quencher],n,n
Cc1ccc(C(=O)c2no[n+]([O-])c2C(=O)c2ccc(C)cc2)cc1,n,u,n,14µM,n
CCOC(=O)c1sc2cc([N+](=O)[O-])cc(SCC(=O)OC)c2c1N,n,n,u,7.1µM,n
COc1ccc(-c2noc(COc3cc(C)c(Br)c(C)c3)n2)cc1OC,n,u,n,u,n
CC1(OC(=O)C2CCCC2)C(=O)C=C2C=C(c3ccsc3)OC=C2C1=O (stereo unspecified),n,u,u,16µM,n
O=C1N/C(=N\S(=O)(=O)Cc2ccccc2)S/C1=C/c1cc([N+](=O)[O-])ccc1O,n,n,u,5µM,n
Oc1ccc2ccccc2c1N=Nc1ccccn1,n,n,u,5µM,n
COc1ccc(C2/C=C\CN(CC3CCCCC3)C(Cc3ccccc3)C(=O)N2Cc2ccc(F)cc2)cc1 (stereo unspecified),n,x,x,x,n
CCCCN1C(=O)/C(=C/C=C2\SCCN2C)SC1=S,n,u,u,14µM,n
O=C(COC(=O)c1ccc(N2CCOCC2)c([N+](=O)[O-])c1)Nc1ccc2c(c1)OCO2,n,n,n,u,n
COc1cc(Cl)c(C)cc1NC(=O)c1sc2nc3n(c(=O)c2c1C)CCCCC3,n,n,n,n,n
COc1ccc2c(CC(=O)Nc3ccc(C)cc3)coc2c1,n,u,n,n,n
Nc1ccccc1Nc1cc(-c2cccc(Cl)c2)nn1-c1ccccc1,n,u,13µM[quencher],u,n
Cc1ccc(OCCCN2C(=O)C(=O)c3cccc(C)c32)cc1,n,n,n,u,n
O=[N+]([O-])c1ccc(O)c(Nc2ncnc3ccc(Br)cc23)c1,n,n,n,15.8µM,n
O=C1C=CC2=C3c4cc(O)c(O)cc4C[C@]3(O)COC2=C1,n,u,u,16µM,n
Cc1cccc(NCCC(=O)c2ccc([N+](=O)[O-])cc2)c1C,n,n,8.9µM[quencher],u,n
COc1ccc(Cn2cc(S(=O)(=O)c3ccc(Cl)cc3)c(=O)c3cc4c(cc32)OCO4)cc1,n,n,n,n,n
O=c1c2ccccc2nc(COc2ccccc2)n1/N=C/c1ccc(O)cc1O,n,n,16µM[quencher],u,n
SMILES,TexasRed fluor,Tau FP inhib,Tau fluor cs,Tau fibril ThT,TRb-SRC2 inh
Cn1c(=O)c2sccc2n2c(CCC(=O)N3CCN(c4ccc(F)cc4)CC3)nnc12,n,n,n,n,n
CC(/C=N/N1CCN(c2ccc(C)cc2)CC1)=C\c1ccccc1,n,u,n,u,n
COc1cccc(C2C(C(=O)Nc3ccccc3)=C(C)N=c3s/c(=C/c4ccc(OCC(=O)O)cc4)c(=O)n32)c1 (stereo unspecified),n,n,n,u,n
Cc1ccc(N(C)S(=O)(=O)c2ccc3[nH]c4c(c3c2)CCCC4)cc1,n,n,14.1µM[quencher],n,n
O=C1c2ccccc2-c2onc3c(Oc4ccccc4)cc(O)c1c23,35.5µM[fluorescent],n,u,17.8µM,n
CCCCc1cc2c(cn1)=C(OC(=O)CCC(=O)OC)C(C)(OC(=O)CC)C(=O)C=2 (stereo unspecified),n[11.2 µM],n[11.6 µM],n[11.6 µM],n[11.5 µM],n[11.2 µM]
CC(C)=CCc1c(O)ccc(C(=O)Cc2ccccc2)c1O,n,14µM,u,n,n
COc1ccccc1Nc1nc(NCc2ccco2)c2ccccc2n1,n,u,22.4µM[quencher],u,n
COc1cc(/C=N/c2oc(-c3ccccc3)cc2C#N)ccc1O,n,n,u,16µM,n
CCOC(=O)c1nnc(-c2ccccc2)nc1Oc1ccccc1Cl,n,n,u,14.1µM,n
COc1ccccc1NS(=O)(=O)c1cc([N+](=O)[O-])ccc1N/N=C/c1c(C)[nH]c2ccccc12,n,u,6.3µM[quencher],3.2µM,n
CC(=O)N1CCc2c(sc3c2c(=O)n(-c2ccccc2)c(=O)n3CC(=O)Nc2ccccc2C)C1,u,n,n,n,n
COc1cccc(NC(=O)C(=O)NCCc2csc(-c3ccc(C)cc3)n2)c1,n,n,n,n,n
CC(C)OC(=O)C[C@H](NC(=O)OC(C)(C)C)c1ccccc1,n[11.2 µM],n[11.6 µM],n[11.6 µM],n[11.5 µM],n[11.2 µM]
CCCCCCCCCCOCCC(=O)O,n,n,n,n,n
CCC(C)(C)NC(=O)C1CCC(CNS(=O)(=O)c2ccc3c(c2)CC(C)N3C(C)=O)CC1 (stereo unspecified),n,n,n,n,n
C/C(N)=C(/C#N)C(=O)COC(=O)c1cccc2ccccc12,n,n,u,n,n
CCCCCCc1cc2cc(-c3nnc(-c4ccc(C)cc4)o3)c(=O)oc2cc1O,2512µM[quencher],n,n,u,n
COc1ccc(CCNC(=O)Cn2c(=O)c3cccn3c3ccccc32)cc1OC,n,14.1µM,u,n,n
Cc1ccc(C(=O)CNc2cccc([N+](=O)[O-])c2)cc1,n,n,n,u,n
CCn1c(C)nc2cc(C(=O)N/N=C/c3ccc(N4CCOCC4)cc3)ccc21,n,n,n,8.91µM,n
CC(=O)O[C@H]1CC2(C)[C@@H](C[C@@H](O)[C@H]3[C@@]4(C)CC[C@@H](O)[C@@H](C)[C@@H]4CC[C@@]32C)C1=C(CCC=C(C)C)C(=O)O (stereo partly specified),n,u,n,u,n
Oc1nc(Nc2cccc(Cl)c2)sc1/C=C1\C=Nc2ccccc21,n,u,5µM[quencher],6.3µM,n
COc1ccc2nc(Nc3ccccc3OC)sc2c1,n,n,u,13µM,n
CCOC(=O)c1ccc(CC(=O)c2ccc(O)c(O)c2O)o1,n,22.4µM,u,15.8µM,n
CCCCCSc1nnc2c(n1)OC(CC)Nc1ccc(Br)cc1-2 (stereo unspecified),n,n,n,u,n
COc1ccc(OC)c(CNC(=O)Cc2ccc(NC(=O)N3CCCCc4ccccc43)cc2)c1,n,n,n,n,n
COc1ccc(NC(=O)Nc2ccc(OC)cc2)cc1,n,n,n,n,n
CC(=O)[C@@H]1[C@@H]2C(=O)N(Cc3ccccc3)C(=O)[C@@H]2C2c3ccccc3C=CN21 (stereo partly specified),n,n,n,u,n
